Inconclusive results are not listed. Activity calls are given as the source filed them. Unless noted, calls come from the whole dose curve; as a rule, active = well fitted curve in the direction sought with a large enough effect in the repeat runs; inconclusive = weak or mixed curves; inactive = no such curve, though single readings can be large; an effect the other way counts as inactive or inconclusive.
Legend:
[1] = qHTS assay for small molecule agonists of the p53 signaling pathway (AID 651631; calls by dose curve; note: nearly all actives have a fitted effect of over 15% in size; note: potency is the fitted concentration of half-maximal effect)
Summary of the method: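 Read-out is beta-lactamase FRET fluorescence measured 2 h after substrate addition at room temperature, in HCT-116 cells with a p53 response element-driven reporter exposed to compounds for 16 h at 37 °C.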

[2] = qHTS assay for small molecules that induce genotoxicity in human embryonic kidney cells expressing luciferase-tagged ATAD5 (AID 651632); note: nearly all actives have a fitted effect of over 15% in size
Summary of the method: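 DMSO vehicle served as the control. HEK293T reporter cells, 16 hr at 37C, then 30 min Amplite at room temperature; ATAD5 induction is measured as luciferase activity.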

[3] = qHTS assay for small molecule agonists of the p53 signaling pathway - cell viability (AID 651633; calls by dose curve; note: nearly all actives have a fitted effect of over 30% in size; note: potency is the fitted concentration of half-maximal effect;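 for activity change, negative = cytotoxicity: p53RE-bla HCT reporter cells with a stable beta-lactamase p53 reporter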)
Summary of the method: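 Viability counter-read: CellTiter-Glo luminescence (30 min, room temperature) in the same p53RE-bla plates. These plates had been exposed to compounds for 16 h at 37 C.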

[4] = qHTS assay for small molecules that induce genotoxicity in human embryonic kidney cells expressing luciferase-tagged ATAD5 - cell viability (AID 651634; calls by dose curve; note: nearly all actives have a fitted effect of over 25% in size)
Summary of the method: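 Here HEK293T cells with the ATAD5 luciferase reporter are incubated with test compounds for 15.5 hr, and cytotoxicity is then gauged by measuring protease activity in live cells using fluorescence.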

[5] = qHTS assay for small molecule disruptors of the mitochondrial membrane potential - cell viability (AID 720634; calls by dose curve;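 note: human HepG2 liver cancer cells; nearly all actives have a fitted effect of over 20% in size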)
Summary of the method: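 Viability of HepG2 cells is scored from ATP content by luminescence; cells are exposed to compound for 1 hr at 37 C and 5% CO2, then dosed with m-MPI dye before the CellTiter-Glo reagent.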

[6] = qHTS assay to test for compound auto fluorescence at 590 nm (red) in HepG2 cells (AID 720674)
Summary of the method: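 1 hr compound incubation on HepG2 cells, 37 C, 5% CO2; plate read ex 540 nm / em 590 nm; intensities reported as Rose Bengal sodium equivalents.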

[7] = qHTS assay to test for compound auto fluorescence at 535 nm (green) in HepG2 cells (AID 720675)
[8] = qHTS assay to test for compound auto fluorescence at 460 nm (blue) in HEK293 cells (AID 720678)
Summary of the method: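 Auto fluorescence in the blue band was quantified as triamterene equivalency. HEK293 cells were seeded at 2,000/well, dosed after a 4-5 hr attachment, and kept overnight at 37C before the 405/460 nm reading.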

[9] = qHTS assay to test for compound auto fluorescence at 590 nm (red) in HEK293 cells (AID 720679)
Summary of the method: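 Autofluorescence equivalency to Rose Bengal sodium, 540/590nm, in HEK293 cells exposed overnight to 23 nL compound per well.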

[10] = qHTS assay to test for compound auto fluorescence at 535 nm (green) in HEK293 cells (AID 720680)
[11] = qHTS assay to test for compound auto fluorescence at 460 nm (blue) in HEK293 cell free culture (AID 720681)
Summary of the method: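 Blue fluorescence (Ex 405/Em 460 nm, triamterene-equivalent) was read immediately after pin transfer of compound or DMSO into medium (DMEM, 10% FBS) without cells.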

[12] = qHTS assay to test for compound auto fluorescence at 590 nm (red) in HEK293 cell free culture (AID 720683)
Summary of the method: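 Red-channel autofluorescence of compounds in culture medium (DMEM, 10% FBS), no cells, measured at 540/590 nm. Rose Bengal sodium is the reference fluorophore for equivalence.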

[13] = qHTS assay to test for compound auto fluorescence at 590 nm (red) in HepG2 cell free culture (AID 720684)
Summary of the method: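 No cells present: MEM + 10% FBS only. Compound pinned in, red label read (540/590 nm). Activity = fluorescence equivalent to Rose Bengal sodium.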

[14] = qHTS assay to test for compound auto fluorescence at 460 nm (blue) in HepG2 cell free culture (AID 720685)
Summary of the method: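 Cell-free plates of MEM plus 10% FBS received 23 nL compound or DMSO vehicle; blue-channel (405/460 nm) intensity scored against triamterene as reference fluorophore.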

[15] = qHTS assay to test for compound auto fluorescence at 535 nm (green) in HepG2 cell free culture (AID 720686)
[16] = qHTS assay to test for compound auto fluorescence at 460 nm (blue) in HepG2 cells (AID 720687)
Summary of the method: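 Blue-channel autofluorescence (Ex/Em 405/460 nm, triamterene-equivalent) was measured after 1 hr compound exposure at 37 C, 5% CO2. Cells were HepG2, plated overnight at 37 C in MEM plus 10% FBS.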

[17] = biological target: Glucocorticoid receptor (Homo sapiens) (UniProt P04150); test: qHTS assay to identify small molecule agonists of the glucocorticoid receptor (GR) signaling pathway (AID 720691; active = well fitted activation curve with a large enough effect in the signal ratio in the repeat runs, not every such curve was filed as active; the % refers to the signal ratio); conditions: GR-bla HeLa, beta-lactamase reporter ratio, 18 h; activation: at 62.4 µM (top of the series) unless noted
Summary of the method: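 Compounds in DMSO, alongside positive controls, were added to GR-bla HeLa reporter cells and incubated 18 h at 37 C; GRE-driven beta-lactamase was detected by fluorescence after 2 h with FRET substrate at room temperature.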

[18] = biological target: Glucocorticoid receptor (Homo sapiens) (UniProt P04150); test: qHTS assay to identify small molecule antagonists of the glucocorticoid receptor (GR) signaling pathway (AID 720692; active = well fitted inhibition curve with a large enough effect in the signal ratio in the repeat runs, not every such curve was filed as active; the % refers to the signal ratio)
Summary of the method: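 In a 1536-well cell format, compounds were added 4 h after seeding GR-bla HeLa cells, together with dexamethasone at 5 nM final; reporter activity was measured by FRET-substrate fluorescence following 18 h at 37 C.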

[19] = qHTS assay to test for compound auto fluorescence at 535 nm (green) in HEK293 cell free culture (AID 720682)
Summary of the method: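 Fluorescein serves as the green reference fluorophore; each compound's intrinsic emission at 535 nm (excitation 485 nm) is reported as an equivalent amount of that dye, measured in serum-containing DMEM without cells.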

[20] = qHTS assay for small molecule disruptors of the mitochondrial membrane potential (AID 720635)
Summary of the method: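 Mitochondrial membrane potential tracked with Mito-MPS dye, red aggregates (ex 540/em 590 nm) against green monomers (ex 490/em 535 nm). Compound treatment 1 hr at 37C, dye 30 min in HepG2.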
% is set by controls: 0 for no effect and ±100 for the full control effect.

Glucocorticoid receptor (Homo sapiens), sequence (P04150 whole entry, looked up): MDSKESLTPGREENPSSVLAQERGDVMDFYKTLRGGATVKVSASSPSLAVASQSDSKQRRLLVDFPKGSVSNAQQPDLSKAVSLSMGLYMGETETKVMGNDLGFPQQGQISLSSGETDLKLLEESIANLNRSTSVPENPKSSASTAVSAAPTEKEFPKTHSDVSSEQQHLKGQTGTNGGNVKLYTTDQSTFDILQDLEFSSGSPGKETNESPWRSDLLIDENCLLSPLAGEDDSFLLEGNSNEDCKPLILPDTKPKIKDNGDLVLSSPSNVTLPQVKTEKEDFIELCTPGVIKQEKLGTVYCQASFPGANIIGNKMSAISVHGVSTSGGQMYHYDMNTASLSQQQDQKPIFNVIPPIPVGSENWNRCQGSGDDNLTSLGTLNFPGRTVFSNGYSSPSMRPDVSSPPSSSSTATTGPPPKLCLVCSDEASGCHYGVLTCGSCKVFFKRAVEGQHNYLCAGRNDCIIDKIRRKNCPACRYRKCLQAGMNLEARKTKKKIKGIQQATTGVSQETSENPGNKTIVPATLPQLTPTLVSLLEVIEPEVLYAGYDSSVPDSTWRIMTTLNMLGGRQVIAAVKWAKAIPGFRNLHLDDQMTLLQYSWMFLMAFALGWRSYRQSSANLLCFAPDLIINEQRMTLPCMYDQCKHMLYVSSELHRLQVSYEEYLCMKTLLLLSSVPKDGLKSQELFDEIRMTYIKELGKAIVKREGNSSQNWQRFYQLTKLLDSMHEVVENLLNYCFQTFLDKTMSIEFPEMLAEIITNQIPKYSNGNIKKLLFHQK

CC(=O)c1ccc2c(c1)N(CCCN(C)C)c1ccccc1S2
inactive: Potency [1] | Potency [2] | Potency [3] | Potency [4] | Potency [5] | fluorescence, relative to Rose Bengal [6] -0.407% [at 18.6 µM] | fluorescence, % of fluorescein control [7] 0.0535% [at 18.6 µM] | fluorescence, % of triamterene [8] -0.118% [at 18.6 µM] | fluorescence, % of fluorescent control [9] 0.0215% [at 18.6 µM] | fluorescence, % of fluorescein [10] -0.246% [at 18.6 µM] | fluorescence, % of fluorescent control [11] -0.103% [at 18.6 µM] | fluorescence, % of fluorescent control [12] -0.0325% [at 18.6 µM] | fluorescence, % of Rose Bengal [13] 0.233% [at 18.6 µM] | fluorescence, % of fluorescent control [14] 0.0422% [at 18.6 µM] | fluorescence, % of fluorescein control [15] -0.0543% [at 18.6 µM] | fluorescence, % of fluorescent control [16] -0.0528% [at 18.6 µM] | Potency [17] | Potency [18]

Nc1cccc(S(=O)(=O)c2cccc(N)c2)c1
inactive: Potency [1] | Potency [2] | Potency [3] | Potency [4] | Potency [5] | Potency [7] | outcome [8] | Potency [9] | outcome [10] | outcome [11] | outcome [19] | Potency [12] | Potency [13] | Potency [15] | outcome [16] | Potency [17] | Potency [18]

O=S(c1cc(Cl)cc(Cl)c1O)c1cc(Cl)cc(Cl)c1O
inactive: Potency [2] | Potency [4] | Potency [6] | Potency [7] | outcome [8] | Potency [9] | outcome [10] | outcome [11] | Potency [12] | Potency [13] | outcome [14] | Potency [15] | outcome [16]
active: Potency [1] 8.41 µM | Potency [3] 3.35 µM

C=C1[C@H]2CC[C@@H]3[C@H]2C(C)(C)CCC[C@]13C
inactive: Potency [1] | Potency [2] | Potency [3] | Potency [4] | Potency [6] | outcome [8] | Potency [9] | outcome [10] | outcome [11] | outcome [19] | Potency [12] | Potency [13] | outcome [14] | Potency [15] | outcome [16] | Potency [18]

CCOc1ccc(O)cc1
inactive: Potency [1] | Potency [3] | Potency [4] | Potency [5] | Potency [20] | Potency [6] | outcome [8] | Potency [9] | outcome [11] | outcome [19] | Potency [12] | Potency [13] | Potency [15] | outcome [16] | Potency [17]

Nc1ccc(S(=O)(=O)Nc2ccccc2)cc1
inactive: Potency [1] | Potency [3] | Potency [4] | Potency [5] | Potency [20] | Potency [6] | Potency [7] | outcome [8] | Potency [9] | outcome [11] | outcome [19] | Potency [12] | Potency [13] | Potency [15] | outcome [16] | Potency [17] | Potency [18]

COC(=O)C1=C(C)NC(COC(N)=O)=C(C(=O)OC(C)C)C1c1cccc(Cl)c1Cl (configuration not stated)
inactive: Potency [2] | Potency [3] | Potency [4] | Potency [7] | Potency [9] | outcome [10] | outcome [19] | Potency [12] | Potency [13] | Potency [15]
active: Potency [1] 16.8 µM

CCNc1cc(O)ccc1C
inactive: Potency [1] | Potency [2] | Potency [3] | Potency [4] | Potency [7] | Potency [9] | outcome [10] | outcome [11] | outcome [19] | Potency [12] | Potency [13] | outcome [14] | Potency [15] | outcome [16]

O=CC1CC=CCC1 (configuration not stated)
inactive: Potency [1] | Potency [3] | Potency [4] | Potency [5] | Potency [6] | Potency [7] | outcome [8] | Potency [9] | outcome [10] | outcome [11] | outcome [19] | Potency [12] | Potency [13] | outcome [14] | outcome [16]

O=C(O)CNCC(=O)O
inactive: activation [1] -5.9% [at 8.3 µM] | activation [2] 0.678% [at 8.08 µM] | activity change, negative = cytotoxicity [3] 6.66% [at 8.08 µM] | activity, negative = cytotoxicity [4] 24.8% [at 8.08 µM] | fluorescence, relative to Rose Bengal [6] -0.419% [at 3.72 µM] | fluorescence, % of fluorescent control [9] -0.0175% [at 3.72 µM] | fluorescence, % of fluorescein [10] -0.0204% [at 3.72 µM] | fluorescence, % of fluorescent control [11] -0.259% [at 3.72 µM] | activity change [19] -0.144% [at 3.72 µM] | fluorescence, % of fluorescent control [12] -0.223% [at 3.72 µM] | fluorescence, % of Rose Bengal [13] -0.109% [at 3.72 µM] | fluorescence, % of fluorescent control [14] -0.156% [at 3.72 µM] | fluorescence, % of fluorescent control [16] -0.0767% [at 3.72 µM] | activation [17] -1.96% [at 6.9 µM]

NC(=O)C(c1ccccc1)(c1ccccc1)[C@@H]1CCN(CCc2ccc3c(c2)CCO3)C1
inactive: Potency [1] | Potency [2] | Potency [4] | Potency [5] | Potency [6] | Potency [7] | outcome [8] | Potency [9] | outcome [10] | outcome [11] | outcome [19] | Potency [12] | Potency [13] | outcome [14] | Potency [15] | outcome [16] | Potency [17] | Potency [18]

c1ccc(C(O[C@H]2CCCN(CCc3ccc4c(c3)OCO4)C2)c2ccccc2)cc1
inactive: Potency [1] | Potency [2] | Potency [4] | Potency [5] | Potency [6] | Potency [7] | outcome [8] | Potency [9] | outcome [10] | outcome [11] | outcome [19] | Potency [12] | Potency [13] | outcome [14] | Potency [15] | outcome [16] | Potency [17]

CC1(c2ccccc2)OC(C(=O)O)=CC1=O (configuration not stated)
inactive: Potency [1] | Potency [3] | Potency [4] | Potency [5] | outcome [8] | Potency [9] | outcome [10] | outcome [11] | outcome [19] | Potency [12] | Potency [13] | outcome [14] | Potency [15] | outcome [16]

CCCCCCCCO[C@@H]1O[C@H](CO)[C@@H](O)[C@H](O)[C@H]1O
inactive: Potency [1] | Potency [3] | Potency [4] | Potency [5] | Potency [6] | outcome [8] | Potency [9] | outcome [10] | outcome [11] | outcome [19] | Potency [12] | Potency [13] | outcome [14] | outcome [16] | Potency [18]

c1ccc(CNCCNCc2ccccc2)cc1
inactive: Potency [1] | Potency [3] | Potency [4] | Potency [5] | Potency [6] | Potency [7] | outcome [8] | Potency [9] | outcome [10] | outcome [11] | Potency [12] | Potency [13] | outcome [14] | Potency [15] | outcome [16] | Potency [18]

Reference: PubChem BioAssay (Tox21)
